What all share (assay): yeast three-hybrid, YBZ-1, SC-Leu-His + 0.5 mM 3-AT, 4 days
Holding throughout (conditions): tags: N-Gal4 AD-HA kept; label: inside an RPR1-promoter hybrid RNA with tandem MS2 sites; ssRNA

One assay addresses PUM1 PUF domain R3-FFS (Homo sapiens, UniProt Q14671 828-1176, C935F;R936F;Q939S). In short, it runs like this:
(§1)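 A centromeric plasmid in strain YBZ-1 co-expressed Pumilio-1 PUF domain libraries, randomized at the three base-contacting residues of each repeat, with matching RNA elements; the strain carries a LexA–MS2 coat fusion and a HIS3 reporter. After four days on SC-Leu (input) or SC-Leu-His + 0.5 mM 3-AT (selection), the repeat regions were PCR-amplified and Illumina-sequenced. The interaction score is the log change in variant frequency from input to selection, using log2 and a pseudocount of 1 where absent.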

Another assay addresses PUM1 PUF domain R3-GRR (Homo sapiens, UniProt Q14671 828-1176, C935G;Q939R). In short, it runs like this:
as §1

The next assay deals with PUM1 PUF domain R3-YWF (Homo sapiens, UniProt Q14671 828-1176, C935Y;R936W;Q939F). The procedure, abridged: as §1
Chain of PUM1 PUF domain R3-YWF (Q14671 828-1176 C935Y/R936W/Q939F): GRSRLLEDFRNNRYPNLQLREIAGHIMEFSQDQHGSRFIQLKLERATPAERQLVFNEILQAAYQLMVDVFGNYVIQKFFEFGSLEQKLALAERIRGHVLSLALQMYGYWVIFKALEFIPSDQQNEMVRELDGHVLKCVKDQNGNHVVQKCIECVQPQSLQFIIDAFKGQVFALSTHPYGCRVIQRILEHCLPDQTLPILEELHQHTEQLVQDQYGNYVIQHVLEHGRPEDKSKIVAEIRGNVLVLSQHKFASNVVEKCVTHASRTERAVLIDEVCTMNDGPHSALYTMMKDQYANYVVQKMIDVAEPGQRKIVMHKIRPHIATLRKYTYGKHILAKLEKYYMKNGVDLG
The target in the next assay is PUM1 PUF domain R3-YRD (Homo sapiens, UniProt Q14671 828-1176, C935Y;Q939D). The procedure, abridged: as §1
Chain of PUM1 PUF domain R3-YRD (Q14671 828-1176 C935Y/Q939D): as the sequence (Q14671 828-1176 C935Y/R936W/Q939F) above, with W109R, F112D counted along it
For the next assay, the target named is PUM1 PUF domain R1-TGR (Homo sapiens, UniProt Q14671 828-1176, S863T;R864G;Q867R). The procedure, abridged:
as §1

The target in the next assay is PUM1 PUF domain R1-QFR (Homo sapiens, UniProt Q14671 828-1176, S863Q;R864F;Q867R). In short, it runs like this: as §1
Chain of PUM1 PUF domain R1-QFR (Q14671 828-1176 S863Q/R864F/Q867R): as the sequence (Q14671 828-1176 C935Y/R936W/Q939F) above, with S36Q, R37F, Q40R, Y108C, W109R, F112Q counted along it
In the next assay the target is PUM1 PUF domain R1-KRK (Homo sapiens, UniProt Q14671 828-1176, S863K;Q867K). The procedure, abridged: as §1
Chain of PUM1 PUF domain R1-KRK (Q14671 828-1176 S863K/Q867K): as the sequence (Q14671 828-1176 C935Y/R936W/Q939F) above, with S36K, Q40K, Y108C, W109R, F112Q counted along it
In the next assay the target is PUM1 PUF domain R8-TFR (Homo sapiens, UniProt Q14671 828-1176, N1122T;Y1123F;Q1126R). The procedure, abridged:
as §1

For a further assay, the target named is PUM1 PUF domain R2-RKC (Homo sapiens, UniProt Q14671 828-1176, N899R;Y900K;Q903C). In short, it runs like this: as §1
Chain of PUM1 PUF domain R2-RKC (Q14671 828-1176 N899R/Y900K/Q903C): as the sequence (Q14671 828-1176 C935Y/R936W/Q939F) above, with N72R, Y73K, Q76C, Y108C, W109R, F112Q counted along it
For another assay, the target named is PUM1 PUF domain R7-QSG (Homo sapiens, UniProt Q14671 828-1176, S1079Q;N1080S;E1083G). The procedure, abridged: as §1
Chain of PUM1 PUF domain R7-QSG (Q14671 828-1176 S1079Q/N1080S/E1083G): as the sequence (Q14671 828-1176 C935Y/R936W/Q939F) above, with Y108C, W109R, F112Q, S252Q, N253S, E256G counted along it
The next assay concerns the target PUM1 PUF domain R3-SQQ (Homo sapiens, UniProt Q14671 828-1176, C935S;R936Q). In short, it runs like this:
as §1

For a further assay, the target named is PUM1 PUF domain R4-WAS (Homo sapiens, UniProt Q14671 828-1176, N971W;H972A;Q975S). In short, it runs like this: as §1
Chain of PUM1 PUF domain R4-WAS (Q14671 828-1176 N971W/H972A/Q975S): as the sequence (Q14671 828-1176 C935Y/R936W/Q939F) above, with Y108C, W109R, F112Q, N144W, H145A, Q148S counted along it
For a further assay, the target named is PUM1 PUF domain R4-RGG (Homo sapiens, UniProt Q14671 828-1176, N971R;H972G;Q975G). In short, it runs like this:
as §1

A further assay addresses PUM1 PUF domain R8-HFN (Homo sapiens, UniProt Q14671 828-1176, N1122H;Y1123F;Q1126N). The procedure, abridged:
as §1

The target of a further assay is PUM1 PUF domain R5-RCL (Homo sapiens, UniProt Q14671 828-1176, C1007R;R1008C;Q1011L). In short, it runs like this:
as §1

For the next assay, the target named is PUM1 PUF domain R5-RGE (Homo sapiens, UniProt Q14671 828-1176, C1007R;R1008G;Q1011E). In short, it runs like this:
as §1

The target in the next assay is PUM1 PUF domain R5-QPI (Homo sapiens, UniProt Q14671 828-1176, C1007Q;R1008P;Q1011I). In short, it runs like this:
as §1

The target in a further assay is PUM1 PUF domain R7-KPL (Homo sapiens, UniProt Q14671 828-1176, S1079K;N1080P;E1083L). In short, it runs like this:
as §1

Another assay deals with PUM1 PUF domain R7-RSQ (Homo sapiens, UniProt Q14671 828-1176, S1079R;N1080S;E1083Q). In short, it runs like this:
as §1

The target of a further assay is PUM1 PUF domain R4-EWH (Homo sapiens, UniProt Q14671 828-1176, N971E;H972W;Q975H). In short, it runs like this: as §1
Chain of PUM1 PUF domain R4-EWH (Q14671 828-1176 N971E/H972W/Q975H): as the sequence (Q14671 828-1176 C935Y/R936W/Q939F) above, with Y108C, W109R, F112Q, N144E, H145W, Q148H counted along it

Chain of PUM1 PUF domain R3-FFS (Q14671 828-1176 C935F/R936F/Q939S): as the sequence (Q14671 828-1176 C935Y/R936W/Q939F) above, with Y108F, W109F, F112S counted along it
Chain of PUM1 PUF domain R4-RGG (Q14671 828-1176 N971R/H972G/Q975G): as the sequence (Q14671 828-1176 C935Y/R936W/Q939F) above, with Y108C, W109R, F112Q, N144R, H145G, Q148G counted along it
Chain of PUM1 PUF domain R5-RGE (Q14671 828-1176 C1007R/R1008G/Q1011E): as the sequence (Q14671 828-1176 C935Y/R936W/Q939F) above, with Y108C, W109R, F112Q, C180R, R181G, Q184E counted along it
Chain of PUM1 PUF domain R8-TFR (Q14671 828-1176 N1122T/Y1123F/Q1126R): as the sequence (Q14671 828-1176 C935Y/R936W/Q939F) above, with Y108C, W109R, F112Q, N295T, Y296F, Q299R counted along it
Chain of PUM1 PUF domain R5-RCL (Q14671 828-1176 C1007R/R1008C/Q1011L): as the sequence (Q14671 828-1176 C935Y/R936W/Q939F) above, with Y108C, W109R, F112Q, C180R, R181C, Q184L counted along it
Chain of PUM1 PUF domain R3-GRR (Q14671 828-1176 C935G/Q939R): as the sequence (Q14671 828-1176 C935Y/R936W/Q939F) above, with Y108G, W109R, F112R counted along it
Chain of PUM1 PUF domain R1-TGR (Q14671 828-1176 S863T/R864G/Q867R): as the sequence (Q14671 828-1176 C935Y/R936W/Q939F) above, with S36T, R37G, Q40R, Y108C, W109R, F112Q counted along it
Chain of PUM1 PUF domain R7-KPL (Q14671 828-1176 S1079K/N1080P/E1083L): as the sequence (Q14671 828-1176 C935Y/R936W/Q939F) above, with Y108C, W109R, F112Q, S252K, N253P, E256L counted along it
Chain of PUM1 PUF domain R5-QPI (Q14671 828-1176 C1007Q/R1008P/Q1011I): as the sequence (Q14671 828-1176 C935Y/R936W/Q939F) above, with Y108C, W109R, F112Q, C180Q, R181P, Q184I counted along it
Chain of PUM1 PUF domain R8-HFN (Q14671 828-1176 N1122H/Y1123F/Q1126N): as the sequence (Q14671 828-1176 C935Y/R936W/Q939F) above, with Y108C, W109R, F112Q, N295H, Y296F, Q299N counted along it
Chain of PUM1 PUF domain R7-RSQ (Q14671 828-1176 S1079R/N1080S/E1083Q): as the sequence (Q14671 828-1176 C935Y/R936W/Q939F) above, with Y108C, W109R, F112Q, S252R, N253S, E256Q counted along it
Chain of PUM1 PUF domain R3-SQQ (Q14671 828-1176 C935S/R936Q): as the sequence (Q14671 828-1176 C935Y/R936W/Q939F) above, with Y108S, W109Q, F112Q counted along it

As to “GGCUAGAACUAGUGGAUCCCCCGGCGCCCGGCGGCUCGAGCCCGGGUAAGUGUAAUUAGUCUGCAUGCCGCCGGGCGCCAUGCCUGCAGGUCGACUCUAGAAAACAUG”, the binding signal with PUM1 PUF domain R3-FFS was 5.05 log2 enrichment (interaction score); in the assay with PUM1 PUF domain R3-GRR, 2.87 log2 enrichment (interaction score).

Consider “GGCUAGAACUAGUGGAUCCCCCGGCGCCCGGCGGCUCGAGCCCGGGUAAGUGUAAGUAGUCUGCAUGCCGCCGGGCGCCAUGCCUGCAGGUCGACUCUAGAAAACAUG”, for which the binding signal was 3.54 log2 enrichment (interaction score) in the assay with PUM1 PUF domain R3-YWF, 6.93 log2 enrichment (interaction score) with PUM1 PUF domain R3-FFS, 3.85 log2 enrichment (interaction score) with PUM1 PUF domain R3-YRD and 0.8 log2 enrichment (interaction score) in the assay with PUM1 PUF domain R3-GRR.

Take “GGCUAGAACUAGUGGAUCCCCCGGCGCCCGGCGGCUCGAGCCCGGGUAAGUGUAAAUCGUCUGCAUGCCGCCGGGCGCCAUGCCUGCAGGUCGACUCUAGAAAACAUG”: the binding signal in the assay with PUM1 PUF domain R1-TGR was 2.65 log2 enrichment (interaction score); in the assay with PUM1 PUF domain R1-QFR it was 7.18 log2 enrichment (interaction score); with PUM1 PUF domain R1-KRK, 4.04 log2 enrichment (interaction score).

“GGCUAGAACUAGUGGAUCCCCCGGCGCCCGGCGGCUCGAGCCCGGGUAAGGGUAAAUAGUCUGCAUGCCGCCGGGCGCCAUGCCUGCAGGUCGACUCUAGAAAACAUG”: in the assay with PUM1 PUF domain R8-TFR, the binding signal is 2.97 log2 enrichment (interaction score).

As to “GGCUAGAACUAGUGGAUCCCCCGGCGCCCGGCGGCUCGAGCCCGGGUAAGUGUAAAGAGUCUGCAUGCCGCCGGGCGCCAUGCCUGCAGGUCGACUCUAGAAAACAUG”, the binding signal with PUM1 PUF domain R2-RKC was 5.3 log2 enrichment (interaction score).

With “GGCUAGAACUAGUGGAUCCCCCGGCGCCCGGCGGCUCGAGCCCGGGUAAGUGUAAAUUGUCUGCAUGCCGCCGGGCGCCAUGCCUGCAGGUCGACUCUAGAAAACAUG”, in the assay with PUM1 PUF domain R1-TGR, the binding signal was 0.64 log2 enrichment (interaction score).

For the sequence “GGCUAGAACUAGUGGAUCCCCCGGCGCCCGGCGGCUCGAGCCCGGGUAAGUUUAAAUAGUCUGCAUGCCGCCGGGCGCCAUGCCUGCAGGUCGACUCUAGAAAACAUG”, the binding signal with PUM1 PUF domain R7-QSG was 2.85 log2 enrichment (interaction score).

“GGCUAGAACUAGUGGAUCCCCCGGCGCCCGGCGGCUCGAGCCCGGGUAAGUGUAAAUAGUCUGCAUGCCGCCGGGCGCCAUGCCUGCAGGUCGACUCUAGAAAACAUG”: the binding signal with PUM1 PUF domain R3-SQQ is 2.27 log2 enrichment (interaction score); with PUM1 PUF domain R3-FFS it was 3.99 log2 enrichment (interaction score); in the assay with PUM1 PUF domain R4-WAS, 2.5 log2 enrichment (interaction score); with PUM1 PUF domain R4-RGG, 2.44 log2 enrichment (interaction score).

“GGCUAGAACUAGUGGAUCCCCCGGCGCCCGGCGGCUCGAGCCCGGGUAAGCGUAAAUAGUCUGCAUGCCGCCGGGCGCCAUGCCUGCAGGUCGACUCUAGAAAACAUG”: the values for the binding signal in the assay with PUM1 PUF domain R8-HFN and with PUM1 PUF domain R8-TFR were 3.57 log2 enrichment (interaction score) and 4.89 log2 enrichment (interaction score), respectively.

For the sequence “GGCUAGAACUAGUGGAUCCCCCGGCGCCCGGCGGCUCGAGCCCGGGUAAGUGUAUAUAGUCUGCAUGCCGCCGGGCGCCAUGCCUGCAGGUCGACUCUAGAAAACAUG”, in the assay with PUM1 PUF domain R4-WAS, the binding signal is 4.67 log2 enrichment (interaction score).

Regarding “GGCUAGAACUAGUGGAUCCCCCGGCGCCCGGCGGCUCGAGCCCGGGUAAGUGUUAAUAGUCUGCAUGCCGCCGGGCGCCAUGCCUGCAGGUCGACUCUAGAAAACAUG”, the binding signal in the assay with PUM1 PUF domain R5-RCL was 2.91 log2 enrichment (interaction score); in the assay with PUM1 PUF domain R5-RGE it was 0.96 log2 enrichment (interaction score); with PUM1 PUF domain R5-QPI, 3.43 log2 enrichment (interaction score).

For the sequence “GGCUAGAACUAGUGGAUCCCCCGGCGCCCGGCGGCUCGAGCCCGGGUAAGUGUCAAUAGUCUGCAUGCCGCCGGGCGCCAUGCCUGCAGGUCGACUCUAGAAAACAUG”, the binding signal was 1.64 log2 enrichment (interaction score) in the assay with PUM1 PUF domain R5-RCL and 2.34 log2 enrichment (interaction score) in the assay with PUM1 PUF domain R5-RGE.

For “GGCUAGAACUAGUGGAUCCCCCGGCGCCCGGCGGCUCGAGCCCGGGUAAGUCUAAAUAGUCUGCAUGCCGCCGGGCGCCAUGCCUGCAGGUCGACUCUAGAAAACAUG”, the values for the binding signal in the assay with PUM1 PUF domain R7-KPL and in the assay with PUM1 PUF domain R7-RSQ were 2.86 log2 enrichment (interaction score) and 2.88 log2 enrichment (interaction score), respectively.

In the case of “GGCUAGAACUAGUGGAUCCCCCGGCGCCCGGCGGCUCGAGCCCGGGUAAGUGUACAUAGUCUGCAUGCCGCCGGGCGCCAUGCCUGCAGGUCGACUCUAGAAAACAUG”, the binding signal was 3.76 log2 enrichment (interaction score) with PUM1 PUF domain R4-WAS, 1.13 log2 enrichment (interaction score) with PUM1 PUF domain R4-RGG and 2.99 log2 enrichment (interaction score) with PUM1 PUF domain R4-EWH.

Source of the values: article PMC8384837, “Expanding the binding specificity for RNA recognition by a PUF domain”.
